Records with an inconclusive call do not appear. The source made the active and inactive calls. How the source made its calls: active means hit-call score of the fitted dose curve at least 0.9, where 1 is the maximum; inconclusive means response in the unintended direction; inactive means score below 0.9.
Molecular target: rat Gamma-Aminobutyric Acid Type B Receptor (GABBR), Gabbr1 (gene 81657) (UniProt Q9Z0U4)
Experiment: NVS_GPCR_rGABBR: NovaScreen (NVS) G Protein-Coupled Receptor Assay for rat Gamma-Aminobutyric Acid Type B Receptor (GABBR) (AID 2283301)
In short: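 Radioligand displacement on rat cortical membranes, 1 h, filter-based scintillation counting. Primary screen at 25 uM in duplicate; compounds passing threshold re-tested in concentration-response up to 50 uM; loss of binding fitted against DMSO.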

rat Gamma-Aminobutyric Acid Type B Receptor (GABBR), Gabbr1 (gene 81657), sequence (Q9Z0U4 whole entry, looked up): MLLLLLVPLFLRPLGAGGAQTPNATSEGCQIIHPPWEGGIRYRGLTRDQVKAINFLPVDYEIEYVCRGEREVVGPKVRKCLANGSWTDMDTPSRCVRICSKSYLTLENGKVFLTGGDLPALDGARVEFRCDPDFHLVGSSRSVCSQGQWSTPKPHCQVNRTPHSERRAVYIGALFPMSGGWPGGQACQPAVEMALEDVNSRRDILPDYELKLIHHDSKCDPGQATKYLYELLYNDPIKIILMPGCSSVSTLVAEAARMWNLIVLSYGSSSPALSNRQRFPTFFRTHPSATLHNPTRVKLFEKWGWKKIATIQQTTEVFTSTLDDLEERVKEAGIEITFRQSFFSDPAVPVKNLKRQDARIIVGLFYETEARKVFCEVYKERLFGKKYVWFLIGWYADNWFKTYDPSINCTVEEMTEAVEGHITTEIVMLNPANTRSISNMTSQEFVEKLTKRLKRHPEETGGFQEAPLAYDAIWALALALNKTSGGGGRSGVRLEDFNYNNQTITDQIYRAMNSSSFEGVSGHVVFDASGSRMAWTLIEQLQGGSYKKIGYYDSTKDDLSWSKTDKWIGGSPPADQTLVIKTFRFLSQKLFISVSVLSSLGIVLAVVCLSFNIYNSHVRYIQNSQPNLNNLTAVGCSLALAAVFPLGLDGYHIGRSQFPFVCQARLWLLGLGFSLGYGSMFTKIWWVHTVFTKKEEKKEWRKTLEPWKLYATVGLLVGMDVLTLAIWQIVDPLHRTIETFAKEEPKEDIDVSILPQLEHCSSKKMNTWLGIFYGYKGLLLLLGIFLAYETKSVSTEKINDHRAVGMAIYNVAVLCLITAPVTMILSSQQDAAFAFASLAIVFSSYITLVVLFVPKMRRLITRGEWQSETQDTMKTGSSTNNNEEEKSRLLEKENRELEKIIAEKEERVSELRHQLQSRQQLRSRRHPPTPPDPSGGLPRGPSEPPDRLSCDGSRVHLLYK

Compound	outcome
CC/C(=C(/CC)c1ccc(O)cc1)c1ccc(O)cc1	inactive
COc1cccc([C@H](O)C2CCN(CCc3ccc(F)cc3)CC2)c1OC	inactive
O=C(O)Cc1cc(I)c(Oc2ccc(O)c(I)c2)c(I)c1	inactive
Cc1ncc(CO)c(CO)c1O	inactive

Molecular target: rat Histamine Receptor (H3), Hrh3 (gene 85268) (UniProt Q9QYN8)
Experiment: NVS_GPCR_rH3: NovaScreen (NVS) G Protein-Coupled Receptor Assay for rat Histamine Receptor (H3) (AID 2283303)
In short: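 Rat forebrain membranes incubated 1 h with compound; radioligand displacement measured by filter-based scintillation counting. Single-concentration duplicates at 25 µM, then concentration-response up to 50 µM, relative to DMSO.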

rat Histamine Receptor (H3), Hrh3 (gene 85268), sequence (Q9QYN8 whole entry, looked up): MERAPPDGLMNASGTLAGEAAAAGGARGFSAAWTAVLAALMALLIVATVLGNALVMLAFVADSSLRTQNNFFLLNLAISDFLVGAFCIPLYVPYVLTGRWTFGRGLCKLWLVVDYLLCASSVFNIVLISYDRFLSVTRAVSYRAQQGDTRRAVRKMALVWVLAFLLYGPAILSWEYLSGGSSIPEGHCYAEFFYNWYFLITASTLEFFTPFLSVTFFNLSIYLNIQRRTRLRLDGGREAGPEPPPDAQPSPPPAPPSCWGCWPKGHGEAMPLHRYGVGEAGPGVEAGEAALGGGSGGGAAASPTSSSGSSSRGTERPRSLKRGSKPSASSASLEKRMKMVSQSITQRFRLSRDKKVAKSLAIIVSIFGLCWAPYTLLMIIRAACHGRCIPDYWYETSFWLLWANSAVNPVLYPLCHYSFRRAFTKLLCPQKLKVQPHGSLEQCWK

Compound	outcome	AC50
c1ccc(C[n+]2cccc3ccccc32)cc1	inactive	
Cc1occc1C(=O)Nc1ccc(C(=O)N2CCC(F)(F)/C(=C\C(=O)N3CCC(N4CCCCC4)CC3)c3ccccc32)cc1		4.22 µM (active)
O=C1c2ccccc2C(=O)N1CCc1noc(-c2ccc(CN3CCCCCC3)s2)n1		16.8 µM (active)
COc1cc(C(=O)NC2CCN(C)CC2)ccc1Nc1ncc2c(n1)N(C1CCCC1)CC(F)(F)C(=O)N2C		3.19 µM (active)
CN(C)c1ccc(C(=C2C=CC(=[N+](C)C)C=C2)c2ccc(N(C)C)cc2)cc1		23 µM (active)

Molecular target: Metabotropic glutamate receptor 1 (Rattus norvegicus) (UniProt P23385)
Experiment: NVS_GPCR_rmMGluR1: NovaScreen (NVS) G Protein-Coupled Receptor Assay for rat Glutamate Metabotropic Receptor 1 (MGluR1) (AID 2283305)
In short: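 Rat cerebellum membrane preparation, radioligand displacement binding read by filter-based scintillation counting 1 hour after dosing. Initial duplicate single-point screen at 25 uM, then concentration-response up to 50 uM; loss of signal versus DMSO baseline scored.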

Metabotropic glutamate receptor 1 (Rattus norvegicus), sequence (P23385 whole entry, looked up): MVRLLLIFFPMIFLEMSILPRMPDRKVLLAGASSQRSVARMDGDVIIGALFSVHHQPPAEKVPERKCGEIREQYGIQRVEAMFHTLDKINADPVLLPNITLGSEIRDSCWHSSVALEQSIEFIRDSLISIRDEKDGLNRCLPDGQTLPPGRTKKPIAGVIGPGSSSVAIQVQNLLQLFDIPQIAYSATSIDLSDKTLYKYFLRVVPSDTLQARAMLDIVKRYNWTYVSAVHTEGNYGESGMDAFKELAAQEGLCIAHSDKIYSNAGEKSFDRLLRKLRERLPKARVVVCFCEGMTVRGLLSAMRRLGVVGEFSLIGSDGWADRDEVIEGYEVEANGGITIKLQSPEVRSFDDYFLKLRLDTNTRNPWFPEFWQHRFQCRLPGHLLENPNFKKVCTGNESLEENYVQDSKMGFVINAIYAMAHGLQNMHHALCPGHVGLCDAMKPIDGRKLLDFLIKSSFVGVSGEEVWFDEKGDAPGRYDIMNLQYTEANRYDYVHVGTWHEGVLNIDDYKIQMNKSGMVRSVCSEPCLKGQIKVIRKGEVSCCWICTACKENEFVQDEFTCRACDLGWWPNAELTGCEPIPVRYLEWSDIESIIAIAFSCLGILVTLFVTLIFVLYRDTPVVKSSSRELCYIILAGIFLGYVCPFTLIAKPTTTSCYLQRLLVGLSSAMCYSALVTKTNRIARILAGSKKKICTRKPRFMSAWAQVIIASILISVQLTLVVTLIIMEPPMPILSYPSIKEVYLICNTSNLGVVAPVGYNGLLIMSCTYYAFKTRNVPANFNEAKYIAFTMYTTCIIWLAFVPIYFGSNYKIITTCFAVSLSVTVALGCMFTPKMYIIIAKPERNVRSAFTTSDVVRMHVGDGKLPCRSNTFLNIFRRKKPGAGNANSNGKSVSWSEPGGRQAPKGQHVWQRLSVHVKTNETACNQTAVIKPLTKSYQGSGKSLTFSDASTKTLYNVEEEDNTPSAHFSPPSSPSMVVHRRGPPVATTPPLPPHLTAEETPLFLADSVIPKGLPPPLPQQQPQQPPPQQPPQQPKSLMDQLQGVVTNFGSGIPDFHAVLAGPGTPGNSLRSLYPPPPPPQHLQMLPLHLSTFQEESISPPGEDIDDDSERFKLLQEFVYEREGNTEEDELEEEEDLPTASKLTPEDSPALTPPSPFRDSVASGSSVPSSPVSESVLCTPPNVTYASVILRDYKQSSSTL

Compound	AC50
Cc1cc(F)ccc1-c1cc(N2CC[C@@H](O)[C@H]2CO)ncc1N(C)C(=O)C(C)(C)c1cc(C(F)(F)F)cc(C(F)(F)F)c1	8.39 µM (active)
O=c1[nH]sc2ccccc12	35.9 µM (active)
CCOC(=O)O[C@H](C)OC(=O)c1ccc2c(c1)cc(C(=O)NC1CCN(C(C)C)CC1)n2Cc1cc(-c2ccc(Cl)s2)on1	17 µM (active)
CN(C)C(=O)C1(N2CCCCC2)CCN(CC[C@@]2(c3ccc(Cl)c(Cl)c3)CN(C(=O)c3ccccc3)CCO2)CC1	15.5 µM (active)

Molecular target: Adra2b (gene 24174) (UniProt P19328)
Experiment: NVS_GPCR_rmAdra2B: NovaScreen (NVS) G Protein-Coupled Receptor Assay for hybird cells Adrenergic, Alpha 2B Receptor (Adra2B) (AID 2283306)
In short: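 Radioligand filter-binding assay on membrane proteins from neuroglioma/blastoma hybrid cells (rodent), 1 h after dosing; scintillation counting, loss of signal vs DMSO. Primary screen in duplicate at 25 uM, actives then run in concentration series.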

Adra2b (gene 24174), sequence (P19328 whole entry, looked up): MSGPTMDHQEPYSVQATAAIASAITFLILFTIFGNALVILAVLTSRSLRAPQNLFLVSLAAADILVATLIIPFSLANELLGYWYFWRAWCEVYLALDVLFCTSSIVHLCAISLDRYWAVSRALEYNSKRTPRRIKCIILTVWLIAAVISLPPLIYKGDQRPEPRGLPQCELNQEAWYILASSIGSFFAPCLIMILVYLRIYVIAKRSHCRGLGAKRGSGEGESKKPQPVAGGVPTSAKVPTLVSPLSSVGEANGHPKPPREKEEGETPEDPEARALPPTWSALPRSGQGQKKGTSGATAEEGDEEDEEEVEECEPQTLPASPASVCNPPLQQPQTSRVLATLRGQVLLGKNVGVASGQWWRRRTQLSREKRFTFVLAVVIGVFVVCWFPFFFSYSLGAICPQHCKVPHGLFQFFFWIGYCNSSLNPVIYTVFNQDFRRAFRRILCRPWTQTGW

Compound	AC50	outcome
c1ccc(C[n+]2cccc3ccccc32)cc1	12.2 µM (active)	
CCN(CC)C(=O)c1cc(S(=O)(=O)Cc2ccccc2)c(N2CCC(c3ccccc3)CC2)cc1N(CC)CCN(C)C	7.81 µM (active)	
Cc1occc1C(=O)Nc1ccc(C(=O)N2CCC(F)(F)/C(=C\C(=O)N3CCC(N4CCCCC4)CC3)c3ccccc32)cc1	1.25 µM (active)	
O=c1[nH]sc2ccccc12	37.4 µM (active)	
COc1cccc([C@H](O)C2CCN(CCc3ccc(F)cc3)CC2)c1OC	1.85 µM (active)	
CCOC(=O)O[C@H](C)OC(=O)c1ccc2c(c1)cc(C(=O)NC1CCN(C(C)C)CC1)n2Cc1cc(-c2ccc(Cl)s2)on1	15.4 µM (active)	
CCN(Cc1cccnc1)C(=O)c1cccc(Cl)c1[C@]1(C)C(=O)N(Cc2ccc(OC)cc2OC)c2ccc(Cl)cc21	4.68 µM (active)	
O=C1c2ccccc2C(=O)N1CCc1noc(-c2ccc(CN3CCCCCC3)s2)n1	3.3 µM (active)	
COc1cc(C(=O)NC2CCN(C)CC2)ccc1Nc1ncc2c(n1)N(C1CCCC1)CC(F)(F)C(=O)N2C	18.8 µM (active)	
COc1ccc2cc(S(=O)(=O)N[C@H](CC(=O)N[C@H](Cc3ccc(CN4[C@H](C)CCC[C@@H]4C)cc3)C(=O)N(C)C(C)C)c3ccc4c(c3)OCO4)ccc2c1	11.1 µM (active)	
CCCCCCCCCCCC[N+](C)(C)C	37.3 µM (active)	
CN(C)C(=O)C1(N2CCCCC2)CCN(CC[C@@]2(c3ccc(Cl)c(Cl)c3)CN(C(=O)c3ccccc3)CCO2)CC1	8.86 µM (active)	
CN(C)c1ccc(C(=C2C=CC(=[N+](C)C)C=C2)c2ccc(N(C)C)cc2)cc1	9.73 µM (active)	
O=C1CCC(C2CCCCC2)CC1		inactive
Clc1cc(Cl)c2c(c1)N=C1CCCCCN1C2	5.33 µM (active)	
NCc1cccc(C2CCN(C(=O)c3ccc(C#Cc4ccccc4F)o3)CC2)c1	13.3 µM (active)	

Molecular target: rat Neurokinin-1 Receptor (NK1), Tacr1 (gene 24807) (UniProt P14600)
Experiment: NVS_GPCR_rNK1: NovaScreen (NVS) G Protein-Coupled Receptor Assay for rat Neurokinin-1 Receptor (NK1) (AID 2283309)
In short: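 Rat submaxillary gland membranes; radioligand displacement read by filter-based scintillation counting after 1 h. Primary screen in duplicate at 25 uM; actives retested in concentration series; loss of binding fitted versus DMSO.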

rat Neurokinin-1 Receptor (NK1), Tacr1 (gene 24807), sequence (P14600 whole entry, looked up): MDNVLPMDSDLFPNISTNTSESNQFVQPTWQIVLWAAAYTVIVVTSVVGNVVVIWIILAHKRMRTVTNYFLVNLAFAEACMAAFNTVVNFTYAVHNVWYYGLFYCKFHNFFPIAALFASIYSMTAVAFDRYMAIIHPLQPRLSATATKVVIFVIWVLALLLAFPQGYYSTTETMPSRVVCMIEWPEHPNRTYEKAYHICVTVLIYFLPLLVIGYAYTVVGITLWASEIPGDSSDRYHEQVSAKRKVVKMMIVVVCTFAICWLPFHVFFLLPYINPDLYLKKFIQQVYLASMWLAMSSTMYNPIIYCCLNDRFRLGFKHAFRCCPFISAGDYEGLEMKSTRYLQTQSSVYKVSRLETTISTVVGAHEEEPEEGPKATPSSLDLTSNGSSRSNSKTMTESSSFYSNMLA

Compound	AC50	outcome
Cc1cc(F)ccc1-c1cc(N2CC[C@@H](O)[C@H]2CO)ncc1N(C)C(=O)C(C)(C)c1cc(C(F)(F)F)cc(C(F)(F)F)c1	0.274 µM (active)	
c1ccc(C[n+]2cccc3ccccc32)cc1		inactive
CCN(CC)C(=O)c1cc(S(=O)(=O)Cc2ccccc2)c(N2CCC(c3ccccc3)CC2)cc1N(CC)CCN(C)C	23.4 µM (active)	
Cc1occc1C(=O)Nc1ccc(C(=O)N2CCC(F)(F)/C(=C\C(=O)N3CCC(N4CCCCC4)CC3)c3ccccc32)cc1	11.7 µM (active)	
CC(C)(C)c1csc(-c2cc3cc(OCc4ccccc4CC(=O)O)ccc3o2)n1		inactive
CC[C@H](NC(=O)c1cc(F)ccc1NS(=O)(=O)c1cccc2cccnc12)c1ccccc1		inactive
CN(C[C@@H](CC[N+]12CCC(C3CCCCC3)(CC1)CC2)c1ccc(Cl)c(Cl)c1)C(=O)c1cc(C(F)(F)F)cc(C(F)(F)F)c1	0.403 µM (active)	
CCOC(=O)O[C@H](C)OC(=O)c1ccc2c(c1)cc(C(=O)NC1CCN(C(C)C)CC1)n2Cc1cc(-c2ccc(Cl)s2)on1	32.1 µM (active)	
Cc1oc2c(NC(=O)c3c(Cl)cccc3Cl)cccc2c1C(C)(C)O		inactive
CCN(Cc1cccnc1)C(=O)c1cccc(Cl)c1[C@]1(C)C(=O)N(Cc2ccc(OC)cc2OC)c2ccc(Cl)cc21	23.6 µM (active)	
O=C1c2ccccc2C(=O)N1CCc1noc(-c2ccc(CN3CCCCCC3)s2)n1	12 µM (active)	
COc1cc(C(=O)NC2CCN(C)CC2)ccc1Nc1ncc2c(n1)N(C1CCCC1)CC(F)(F)C(=O)N2C	13.9 µM (active)	
COc1ccc2cc(S(=O)(=O)N[C@H](CC(=O)N[C@H](Cc3ccc(CN4[C@H](C)CCC[C@@H]4C)cc3)C(=O)N(C)C(C)C)c3ccc4c(c3)OCO4)ccc2c1	11.4 µM (active)	
CCCCCCCCCCCC[N+](C)(C)C	44.9 µM (active)	
CN(C)C(=O)C1(N2CCCCC2)CCN(CC[C@@]2(c3ccc(Cl)c(Cl)c3)CN(C(=O)c3ccccc3)CCO2)CC1	10.9 µM (active)	
CN(C)c1ccc(C(=C2C=CC(=[N+](C)C)C=C2)c2ccc(N(C)C)cc2)cc1	15.6 µM (active)	

— PubChem BioAssay (EPA / NIEHS)
